Measured values reported in PubChem BioAssay (NCATS).
Results filed as inconclusive are left out. Activity calls are given as the source filed them. Unless noted, the call rests on the fitted dose curve; in most records, active means well fitted curve in the direction sought with a large enough effect; inconclusive means small, poorly fitted or top-dose-only effect, or another doubt; inactive means no such curve, though single readings can be large; an effect the other way counts as inactive or inconclusive.

Assays:
[1] = qHTS Assay for Lipid Storage Modulators (AID 1519; calls by dose curve; on activity change, negative = inhibition: on the % scale 0 is the no-effect control and ±100 the full control effect); settings: Drosophila S3 cells, BODIPY lipid droplet/cell ratio, laser cytometry, cells loaded with oleic acid
In short: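 Cells seeded at 5,000 per well were treated with compounds over a concentration series and loaded with oleic acid (400 uM, as added). Lipid droplet fluorescence (488 nm excitation, 500-530 nm channel) was read by laser-scanning cytometry and normalized to 20 uM Triacsin C.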

[2] = molecular target: ATP-dependent 6-phosphofructokinase (Trypanosoma brucei brucei) (UniProt O15648); test: qHTS Assay to Find Inhibitors of T. brucei phosphofructokinase: hit validation (AID 492961);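 further: luminescence reports ADP formed as PFK phosphorylates fructose-6-phosphate with ATP; on the % scale 0 is the no-effect control and ±100 the full control effect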; settings: T. brucei PFK, ADP-Glo luminescence; series mostly up to 24.3 µM
In short: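 Compounds titrated; %activity normalized to 0x and 1x enzyme controls, curve-fitted. Readout: ADP-Glo luminescence after 45 min room-temperature reaction of 1.25 nM PFK, 0.1 mM ATP, 0.5 mM F6P, pH 8.0.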

[3] = molecular target: Ubiquitin carboxyl-terminal hydrolase 1 (Homo sapiens) (UniProt O94782); test: Inhibitors of USP1/UAF1: Pilot qHTS (AID 504865); settings: purified USP1/UAF1, Ub-rhodamine cleavage fluorescence; series mostly up to 114 µM;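 further: rhodamine fluorescence freed from ubiquitin-rhodamine substrate followed over time; top concentration of the series differs between compounds; on the % scale 0 is the no-effect control and ±100 the full control effect; nearly all actives have a fitted effect of over 35% in size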
In short: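 1nM USP1/UAF1 + cpd, 15 min RT; start w/ Ub-Rho 150nM final; kinetic FL 480/540 nm, 6 reads q60 s. Buffer 50mM HEPES pH 7.8, 0.5mM EDTA, 1mM TCEP, 0.01% Tween-20, 0.1 mg/ml BSA.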

[4] = molecular target: Luciferin 4-monooxygenase (Photinus pyralis) (UniProt P08659); test: Biochemical firefly luciferase enzyme assay for NPC (AID 624030);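 further: purified P. pyralis luciferase at 10 nM with luciferin and ATP substrate; 0% = DMSO and -100% = full luciferase inhibition by PTC124 control; nearly all actives have a fitted effect of over 70% in size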; settings: purified P. pyralis luciferase, luminescence, 5 min; series mostly up to 24.9 µM
In short: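 Purified P. pyralis luciferase at 10 nM in 50 mM Tris Acetate (final), luminescence read within 5 minutes of enzyme addition to compounds. Activity normalised to PTC124 versus DMSO; concentration-response curves classed by r2, magnitude and activity.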

[5] = qHTS profiling for inhibitors of Plasmodium falciparum proliferation (AID 504749); further: nearly all actives have a fitted effect of over 60% in size; further: potency means the concentration at half of the fitted maximal effect;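 on activity, negative = inhibition: 0% = DMSO vehicle and full inhibition = artemisinin control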; settings: P. falciparum in erythrocytes, SYBR Green DNA, 72 h
In short: (§1)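 SYBR Green fluorescence (ex 485 nm, em 535 nm) reports parasite DNA after 72 h compound exposure of infected red cells at 0.3% parasitemia, 2.5% hematocrit; signal normalized to 0.29 uM artemisinin and vehicle wells.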

3D7 = test: as above; settings: P. falciparum in erythrocytes, SYBR Green DNA, 72 h; series mostly up to 12.8 µM
In short: as §1

AS120 = test: as above; settings: P. falciparum in erythrocytes, SYBR Green DNA, 72 h; series mostly up to 12.8 µM
In short: as §1

C2A = test: as above; settings: P. falciparum in erythrocytes, SYBR Green DNA, 72 h; series mostly up to 12.8 µM
In short: as §1

CP185 = test: as above; settings: P. falciparum in erythrocytes, SYBR Green DNA, 72 h; series mostly up to 12.8 µM
In short: as §1

CP191 = test: as above; settings: P. falciparum in erythrocytes, SYBR Green DNA, 72 h; series mostly up to 12.8 µM
In short: as §1

CP192 = test: as above; settings: P. falciparum in erythrocytes, SYBR Green DNA, 72 h; series mostly up to 12.8 µM
In short: as §1

CP217 = test: as above; settings: P. falciparum in erythrocytes, SYBR Green DNA, 72 h; series mostly up to 12.8 µM
In short: as §1

CP238 = test: as above; settings: P. falciparum in erythrocytes, SYBR Green DNA, 72 h; series mostly up to 12.8 µM
In short: as §1

CP247 = test: as above; settings: P. falciparum in erythrocytes, SYBR Green DNA, 72 h; series mostly up to 12.8 µM
In short: as §1

CP250 = test: as above; settings: P. falciparum in erythrocytes, SYBR Green DNA, 72 h; series mostly up to 12.8 µM
In short: as §1

CP262 = test: as above; settings: P. falciparum in erythrocytes, SYBR Green DNA, 72 h; series mostly up to 12.8 µM
In short: as §1

ECU = test: as above; settings: P. falciparum in erythrocytes, SYBR Green DNA, 72 h; series mostly up to 12.8 µM
In short: as §1

FAB9 = test: as above; settings: P. falciparum in erythrocytes, SYBR Green DNA, 72 h; series mostly up to 12.8 µM
In short: as §1

HB3 = test: as above; settings: P. falciparum in erythrocytes, SYBR Green DNA, 72 h; series mostly up to 12.8 µM
In short: as §1

SC27B = test: as above; settings: P. falciparum in erythrocytes, SYBR Green DNA, 72 h; series mostly up to 12.8 µM
In short: as §1

[6] = measured here: cell count channel max response
[7] = measured here: lipid channel max response
[8] = at 12.8 µM (top of the series), parasite line A
[9] = at 12.8 µM (top of the series), parasite line B

Sequence of Ubiquitin carboxyl-terminal hydrolase 1 (Homo sapiens) (O94782 whole entry, looked up): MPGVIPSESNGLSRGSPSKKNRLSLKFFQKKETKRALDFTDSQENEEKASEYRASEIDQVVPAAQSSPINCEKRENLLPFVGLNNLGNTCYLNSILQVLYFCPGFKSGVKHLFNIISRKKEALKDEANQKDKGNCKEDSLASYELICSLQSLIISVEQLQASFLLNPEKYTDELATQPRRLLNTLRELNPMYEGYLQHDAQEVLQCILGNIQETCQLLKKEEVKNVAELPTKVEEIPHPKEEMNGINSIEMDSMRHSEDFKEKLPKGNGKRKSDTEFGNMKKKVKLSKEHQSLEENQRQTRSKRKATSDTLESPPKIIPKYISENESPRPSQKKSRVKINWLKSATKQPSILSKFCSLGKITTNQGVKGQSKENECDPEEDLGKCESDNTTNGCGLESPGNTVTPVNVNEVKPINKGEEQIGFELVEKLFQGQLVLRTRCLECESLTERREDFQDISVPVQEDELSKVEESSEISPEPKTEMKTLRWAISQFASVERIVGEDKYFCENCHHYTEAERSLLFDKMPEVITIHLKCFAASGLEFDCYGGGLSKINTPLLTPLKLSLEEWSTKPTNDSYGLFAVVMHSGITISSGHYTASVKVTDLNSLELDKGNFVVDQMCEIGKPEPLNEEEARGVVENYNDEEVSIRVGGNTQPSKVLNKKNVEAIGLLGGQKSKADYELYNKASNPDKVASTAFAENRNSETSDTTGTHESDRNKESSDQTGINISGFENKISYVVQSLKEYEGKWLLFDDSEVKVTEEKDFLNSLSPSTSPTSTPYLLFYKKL
Sequence of Luciferin 4-monooxygenase (Photinus pyralis) (P08659 whole entry, looked up): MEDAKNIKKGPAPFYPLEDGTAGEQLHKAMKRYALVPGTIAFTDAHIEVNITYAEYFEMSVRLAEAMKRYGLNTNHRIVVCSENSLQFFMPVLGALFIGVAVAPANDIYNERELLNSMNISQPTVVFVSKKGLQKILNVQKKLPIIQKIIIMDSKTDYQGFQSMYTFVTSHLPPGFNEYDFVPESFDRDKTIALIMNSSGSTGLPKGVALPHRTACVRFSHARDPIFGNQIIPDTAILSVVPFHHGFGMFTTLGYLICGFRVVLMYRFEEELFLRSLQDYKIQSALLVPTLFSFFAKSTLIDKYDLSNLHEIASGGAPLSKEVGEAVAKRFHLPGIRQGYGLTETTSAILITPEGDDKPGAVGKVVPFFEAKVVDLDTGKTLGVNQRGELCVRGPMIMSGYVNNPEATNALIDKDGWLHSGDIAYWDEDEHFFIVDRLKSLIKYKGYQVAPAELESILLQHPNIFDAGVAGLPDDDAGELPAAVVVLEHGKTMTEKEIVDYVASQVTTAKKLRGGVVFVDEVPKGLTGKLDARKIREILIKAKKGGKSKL
Sequence of ATP-dependent 6-phosphofructokinase (Trypanosoma brucei brucei) (O15648 whole entry, looked up): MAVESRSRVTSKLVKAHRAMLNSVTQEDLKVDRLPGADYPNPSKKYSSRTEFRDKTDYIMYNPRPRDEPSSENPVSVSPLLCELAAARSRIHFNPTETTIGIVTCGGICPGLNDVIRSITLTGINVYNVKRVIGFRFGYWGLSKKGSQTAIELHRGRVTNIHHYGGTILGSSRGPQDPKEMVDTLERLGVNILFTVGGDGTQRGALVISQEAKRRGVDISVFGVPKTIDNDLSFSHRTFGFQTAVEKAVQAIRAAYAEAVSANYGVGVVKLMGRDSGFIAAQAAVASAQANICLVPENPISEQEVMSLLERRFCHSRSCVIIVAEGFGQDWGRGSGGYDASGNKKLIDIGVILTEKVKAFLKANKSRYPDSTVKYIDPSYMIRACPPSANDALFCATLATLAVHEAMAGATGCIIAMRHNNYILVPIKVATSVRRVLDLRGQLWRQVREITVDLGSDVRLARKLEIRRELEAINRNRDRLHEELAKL

CC(=O)O[C@H]1C[C@@]2(C)[C@H](C[C@@H](O)[C@H]3[C@@]4(C)CC[C@@H](O)[C@@H](C)[C@H]4CC[C@@]32C)C1=C(CCC=C(C)C)C(=O)O
-3.61%: max response [1, 6]
inactive: activity change, negative = inhibition ([1]; at 25.7 µM (top of the series)) -3.43% | outcome [2] | Potency [3] | Potency [4] | activity, negative = inhibition ([5]; at 28.7 µM (top of the series), parasite line A) 7.93% | activity, negative = inhibition ([5]; at 28.7 µM (top of the series), parasite line B) 2.16% | Potency (3D7) | Potency (AS120) | Potency (C2A) | Potency (CP185) | Potency (CP191) | Potency (CP192) | Potency (CP217) | Potency (CP238) | Potency (CP247) | Potency (CP250) | Potency (CP262) | Potency (ECU) | Potency (FAB9) | Potency (HB3) | Potency (SC27B)
-6.42%: max response [1, 7]

CC/C=C\C[C@H]1C(=O)CC[C@@H]1CC(=O)O
-11.5%: max response [1, 7]
inactive: activity change, negative = inhibition ([1]; at 57.5 µM (top of the series)) -2.79%
-8.93%: max response [1, 6]

CN1CCO[C@H](c2ccccc2)c2ccccc2C1
-10.4%: max response [1, 6]
-11.4%: max response [1, 7]
inactive: activity change, negative = inhibition ([1]; at 25.7 µM (top of the series)) -1.73% | outcome [2] | Potency [3] | Potency [4] | activity, negative = inhibition [5, 8] -5.98% | activity, negative = inhibition [5, 9] 0.83% | Potency (3D7) | Potency (C2A) | Potency (CP191) | Potency (CP192) | Potency (CP217) | Potency (CP250) | Potency (CP262) | Potency (ECU) | Potency (FAB9) | Potency (HB3) | Potency (SC27B)

C/C(=C\CNc1ncnc2nc[nH]c12)CO
inactive: activity change, negative = inhibition ([1]; at 57.5 µM (top of the series)) -1.3%
3.25%: max response [1, 7]
4.12%: max response [1, 6]

COC(=O)[C@@H]1[C@@H]2C[C@H]3c4[nH]c5cc(OC)ccc5c4CCN3C[C@@H]2C[C@H](OC(=O)/C=C\c2cc(OC)c(OC)c(OC)c2)[C@H]1OC
inactive: activity change, negative = inhibition ([1]; at 25.7 µM (top of the series)) -1.81% | outcome [2] | Potency [3] | Potency [4] | Potency (CP185) | Potency (CP262) | Potency (FAB9)
-3.85%: max response [1, 7]
active: Potency (AS120) 3.55 µM | Potency (CP217) 3.55 µM
-4.11%: max response [1, 6]

C[C@@]12CCC(=O)C[C@@H]1CC(=O)[C@H]1[C@H]3CCC[C@]3(C)C(=O)C[C@@H]12 (tested in a mixture with another compound)
2.78%: max response [1, 6]
inactive: activity change, negative = inhibition ([1]; at 25.7 µM (top of the series)) 0.558% | Potency [3]
4.64%: max response [1, 7]

NCCC(=O)N[C@@H](Cc1cnc[nH]1)C(=O)O
-9.96%: max response [1, 7]
inactive: activity change, negative = inhibition ([1]; at 57.5 µM (top of the series)) -2.81%
-6.32%: max response [1, 6]

Nc1ncnc2c1nc(Br)n2[C@H]1O[C@H]2COP(=O)(O)O[C@H]2[C@@H]1O
0.508%: max response [1, 7]
2.68%: max response [1, 6]
inactive: activity change, negative = inhibition ([1]; at 57.5 µM (top of the series)) -1.26% | Potency [3]

CCN1CCC[C@@H](OC(=O)C(c2ccccc2)c2ccccc2)C1
-3.56%: max response [1, 6]
-10.4%: max response [1, 7]
inactive: activity change, negative = inhibition ([1]; at 25.7 µM (top of the series)) -6.3% | outcome [2] | Potency [4] | activity, negative = inhibition [5, 8] 0.857% | activity, negative = inhibition [5, 9] -1.3% | Potency (3D7) | Potency (AS120) | Potency (C2A) | Potency (CP191) | Potency (CP192) | Potency (CP217) | Potency (CP238) | Potency (CP247) | Potency (CP250) | Potency (CP262) | Potency (ECU) | Potency (FAB9) | Potency (HB3) | Potency (SC27B)

CC1(C)S[C@@H]2[C@H](NC(=O)COc3ccccc3)C(=O)N2[C@H]1C(=O)O (tested in a mixture with another compound)
inactive: activity change, negative = inhibition ([1]; at 25.7 µM (top of the series)) 1.44% | Potency [3]
-7.74%: max response [1, 7]
-7.85%: max response [1, 6]

CC1=C(C(=O)O)N2C(=O)[C@@H](NC(=O)[C@@H](N)c3ccc(O)cc3)[C@@H]2SC1
inactive: activity change, negative = inhibition ([1]; at 25.7 µM (top of the series)) 1.21% | outcome [2] | Potency [3] | Potency [4] | activity, negative = inhibition [5, 8] 9.01% | activity, negative = inhibition [5, 9] 1.57% | Potency (3D7) | Potency (AS120) | Potency (C2A) | Potency (CP185) | Potency (CP191) | Potency (CP192) | Potency (CP217) | Potency (CP238) | Potency (CP247) | Potency (CP250) | Potency (CP262) | Potency (ECU) | Potency (FAB9) | Potency (HB3) | Potency (SC27B)
-2.01%: max response [1, 7]
-1.1%: max response [1, 6]

COc1ccc(-c2cc(=O)c3c(O)cc(O)cc3o2)cc1
inactive: activity change, negative = inhibition ([1]; at 57.5 µM (top of the series)) 14.6% | Potency [3]
4.93%: max response [1, 6]
23.2%: max response [1, 7]

CCCCC[C@H](O)/C=C\[C@@H]1[C@H](O)CC(=O)[C@@H]1CCCCCCC(=O)O
inactive: activity change, negative = inhibition ([1]; at 25.7 µM (top of the series)) -3.38% | outcome [2] | Potency [3] | Potency [4] | activity, negative = inhibition [5, 8] 8.32% | activity, negative = inhibition [5, 9] 1.76% | Potency (3D7) | Potency (AS120) | Potency (C2A) | Potency (CP185) | Potency (CP191) | Potency (CP192) | Potency (CP217) | Potency (CP238) | Potency (CP247) | Potency (CP250) | Potency (CP262) | Potency (ECU) | Potency (FAB9) | Potency (SC27B)
-5.83%: max response [1, 6]
-11.1%: max response [1, 7]

CC1(C)[C@@H](OC(=O)CCC(=O)O)CC[C@@]2(C)[C@H]1CC[C@@]1(C)[C@H]2C(=O)C=C2[C@H]3C[C@](C)(C(=O)O)CC[C@]3(C)CC[C@@]21C
-2.85%: max response [1, 7]
-1.7%: max response [1, 6]
inactive: activity change, negative = inhibition ([1]; at 25.7 µM (top of the series)) -0.623% | outcome [2] | Potency [3] | Potency [4] | activity, negative = inhibition [5, 8] -5.96% | activity, negative = inhibition [5, 9] 13.4% | Potency (3D7) | Potency (AS120) | Potency (C2A) | Potency (CP185) | Potency (CP191) | Potency (CP192) | Potency (CP217) | Potency (CP238) | Potency (CP247) | Potency (CP250) | Potency (CP262) | Potency (ECU) | Potency (FAB9) | Potency (HB3) | Potency (SC27B)

Cc1cn([C@@H]2C[C@H](N=[N+]=N)[C@H](CO)O2)c(=O)[nH]c1=O
inactive: activity change, negative = inhibition ([1]; at 25.7 µM (top of the series)) -0.533% | Potency [3]
-19.5%: max response [1, 6]
-18.3%: max response [1, 7]

CCCCC[C@H](O)/C=C\[C@H]1[C@H](C/C=C\CCCC(=O)O)[C@@H](O)C[C@H]1O (tested in a mixture with another compound)
inactive: activity change, negative = inhibition ([1]; at 25.7 µM (top of the series)) -0.941% | outcome [2] | Potency [3] | Potency [4] | activity, negative = inhibition [5, 8] -9.08% | activity, negative = inhibition [5, 9] -0.0944% | Potency (3D7) | Potency (AS120) | Potency (C2A) | Potency (CP185) | Potency (CP191) | Potency (CP192) | Potency (CP217) | Potency (CP238) | Potency (CP247) | Potency (CP250) | Potency (CP262) | Potency (ECU) | Potency (FAB9) | Potency (HB3) | Potency (SC27B)
13.4%: max response [1, 7]
14.3%: max response [1, 6]
